According to PubChem BioAssay (Tox21):
Records with an inconclusive call do not appear. Calls of active or inactive are those of the source. Unless noted, calls come from the whole dose curve; as a rule, active = well fitted curve in the direction sought with a large enough effect in the repeat runs; inconclusive = weak or mixed curves; inactive = no such curve, though single readings can be large; an effect the other way counts as inactive or inconclusive.

Assays:
[1] = qHTS assay to identify small molecule agonists of the vitamin D receptor (VDR) signaling pathway - cell viability counter screen (AID 743224); conditions: VDR-bla HEK293T viability, CellTiter-Glo luminescence, 16 h; series mostly up to 62.6 µM; note: nearly all actives have a fitted effect of over 50% in size
Outline: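 Counter screen run in the same wells as the VDR-bla reporter assay: CellTiter-Glo luminescence, 30 min at room temperature, after 16 h compound treatment at 37C of cells pre-plated for 4 h.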

[2] = qHTS assay to identify small molecule antagonists of the vitamin D receptor (VDR) signaling pathway - cell viability counter screen (AID 743225); conditions: VDR-bla HEK293T viability, CellTiter-Glo luminescence, 16 h; series mostly up to 61 µM; note: nearly all actives have a fitted effect of over 50% in size
Outline: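 Cells (VDR-UAS-bla HEK 293T) are plated, rested 4 h at 37C, dosed with compound and 3 nM final 1-alpha,25-dihydroxy vitamin D3, and incubated 16 h. Viability is taken from CellTiter-Glo luminescence in the reporter wells.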

[3] = qHTS assay to identify small molecule agonists of the NFkB signaling pathway (AID 1159509; active = well fitted curve in the direction sought with a large enough effect in the signal ratio in the repeat runs, not every such curve was filed as active; the % refers to the signal ratio); conditions: NFkB-bla ME-180 cells, beta-lactamase FRET ratio, 5 h; series mostly up to 61 µM
Outline: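 Beta-lactamase reporter assay run in quantitative high-throughput format on an NF-kB-responsive ME-180 line, with 5 hr compound treatment and a FRET-based blue/green fluorescence readout.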

[4] = qHTS assay to identify small molecule agonists of the NFkB signaling pathway - cell viability counter screen (AID 1159515; calls by dose curve; note: nearly all actives have a fitted effect of over 55% in size); conditions: NFkB-bla ME-180 viability, CellTiter-Glo luminescence, 5 h; series mostly up to 61 µM
Outline: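 Read by CellTiter-Glo luminescence (30 min, room temperature) in the wells also used for the beta-lactamase FRET read. ME-180 NFkB-bla cells at 2,000 per well were plated overnight, then exposed to compound for 5 hr at 37 C.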

[5] = qHTS assay to identify small molecule agonists of the endoplasmic reticulum stress response signaling pathway (AID 1159516; active = well fitted activation curve with a large enough effect in the signal ratio in the repeat runs, not every such curve was filed as active; the % refers to the signal ratio); conditions: ESRE-bla HeLa, ER stress beta-lactamase reporter, 5 h; series mostly up to 61 µM
Outline: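 Ratiometric FRET readout (405 nm excitation; 460 and 530 nm emission) of a beta-lactamase gene driven by the ER stress response element, after 2 hr substrate loading. HeLa ESRE-bla cells were seeded overnight and treated with compounds for only 5 hr at 37 C.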

[6] = qHTS assay to identify small molecule agonists of the endoplasmic reticulum stress response signaling pathway - cell viability counter screen (AID 1159517; calls by dose curve; note: nearly all actives have a fitted effect of over 50% in size); conditions: ESRE-bla HeLa viability, CellTiter-Glo luminescence, 5 h; series mostly up to 61 µM
Outline: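 Steps: seed 1,500 ESRE-bla HeLa cells per well; incubate overnight at 37 C, 5% CO2; add compounds in DMSO for 5 hr; run FRET substrate 2 hr RT; add CellTiter-Glo, wait 30 min, read luminescence.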

[7] = qHTS assay to identify small molecule antagonists of the retinoid-related orphan receptor gamma (ROR-gamma) signaling pathway - cell viability counter screen (AID 1159520); conditions: Tet-on RORgamma CHO cells viability, ATP luminescence, 16 h; series mostly up to 92.4 µM; note: nearly all actives have a fitted effect of over 50% in size
Outline: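 Tet-on ROR gamma CHO cells were given compounds for 2 hr, then doxycycline hyclate at 1 uM final, and incubated 16 hr at 37 C. Viability was measured as ATP content by CellTiter-Glo luminescence.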

[8] = target: Nuclear receptor ROR-gamma (Homo sapiens) (UniProt P51449); experiment: qHTS assay to identify small molecule antagonists of the retinoid-related orphan receptor gamma (ROR-gamma) signaling pathway (AID 1159521); conditions: Tet-on RORgamma CHO cells, RORE-luciferase, 16 h; series mostly up to 92.4 µM
Outline: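 RORγ antagonism is scored from reduced reporter luminescence in Tet-on CHO cells. Induction used 1 uM final doxycycline hyclate for 16 h at 37 C, following a 2 h compound exposure.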

[9] = qHTS assay to identify small molecule agonists of the AP-1 signaling pathway - cell viability counter screen (AID 1159525; calls by dose curve; note: nearly all actives have a fitted effect of over 55% in size); conditions: ME-180 AP-1-bla cells viability, ATP luminescence, 5 h; series mostly up to 76.8 µM
Outline: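 Same-well cytotoxicity counter screen of the Tox21 10K library in ME-180 cells. The readout is ATP-dependent luminescence after 5 h compound treatment. Data are normalised to DMSO and tetra n-octyl ammonium bromide controls.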

[10] = qHTS assay to identify small molecule agonists of the AP-1 signaling pathway (AID 1159526; calls by dose curve); conditions: ME-180 (cervical carcinoma) AP-1-bla reporter, beta-lactamase FRET ratio, 5 h; series mostly up to 76.8 µM
[11] = target: Retinoic acid receptor RXR-alpha (Homo sapiens) (UniProt P19793); experiment: qHTS assay to identify small molecule agonists of the RXR signaling pathway (AID 1159527; calls by dose curve; note: nearly all actives have a fitted effect of over 35% in size; note: potency is the fitted concentration of half-maximal effect); conditions: HEK293T RXRa-UAS-bla, beta-lactamase ratio, 16 h; series mostly up to 76.8 µM
Sequence of Retinoic acid receptor RXR-alpha (Homo sapiens) (P19793 whole entry, looked up): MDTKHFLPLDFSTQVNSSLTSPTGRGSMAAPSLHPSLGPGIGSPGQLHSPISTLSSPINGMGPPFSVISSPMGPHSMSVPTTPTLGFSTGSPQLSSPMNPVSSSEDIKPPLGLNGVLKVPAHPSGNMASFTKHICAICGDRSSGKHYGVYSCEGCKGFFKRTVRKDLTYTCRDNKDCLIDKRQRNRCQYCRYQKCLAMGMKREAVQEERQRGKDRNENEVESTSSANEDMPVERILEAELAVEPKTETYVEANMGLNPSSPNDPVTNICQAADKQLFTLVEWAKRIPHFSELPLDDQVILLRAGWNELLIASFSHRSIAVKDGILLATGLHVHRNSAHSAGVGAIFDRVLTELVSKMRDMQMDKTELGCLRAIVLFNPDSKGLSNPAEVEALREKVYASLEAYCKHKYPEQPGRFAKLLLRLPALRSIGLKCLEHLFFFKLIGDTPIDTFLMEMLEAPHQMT
Outline: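 qHTS of the Tox21 10K library in GeneBLAzer RXR-alpha HEK 293T cells carrying a beta-lactamase reporter […]; 16 hr treatment, 9-cis retinoic acid as agonist control, FRET read-out.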

[12] = qHTS assay to identify small molecule agonists of the RXR signaling pathway - cell viability counter screen (AID 1159529); conditions: RXR-alpha-bla HEK293T viability, CellTiter-Glo, 16 h; series mostly up to 76.8 µM; note: nearly all actives have a fitted effect of over 50% in size
Outline: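 Cell viability is measured by CellTiter-Glo luminescence, 30 min at room temperature, in wells already read for beta-lactamase. Engineered HEK 293T cells (RXR-alpha-UAS-bla) are dosed 16 hr at 37 C. Tetraoctyl ammonium bromide serves as positive control.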

[13] = qHTS assay to identify small molecule antagonists of the retinoid acid receptor (RAR) signaling pathway - cell viability counter screen (AID 1159551); conditions: C3RL4 cells viability, ATP luminescence (CellTiter-Glo), 6 h; series mostly up to 92.4 µM; note: nearly all actives have a fitted effect of over 35% in size
Outline: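 Cytotoxicity counter screen: ATP content quantified by CellTiter-Glo luminescence in C3RL4 cells treated 6 hr at 37 C with compound and retinol (1 uM final). Cells plated at 1,000/well and cultured overnight before dosing.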

[14] = qHTS assay to identify small molecule antagonists of the retinoic acid receptor (RAR) signaling pathway (AID 1159552; note: nearly all actives have a fitted effect of over 50% in size); conditions: C3RL4 RARE luciferase reporter, retinol-stimulated, 6 h; series mostly up to 92.4 µM
Outline: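 Quantitative HTS in C3RL4 RARE-luciferase reporter cells. Compounds were added with 1 uM (final) retinol; luminescence was read after 6 hr.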

[15] = qHTS assay to identify small molecule agonists of the retinoic acid receptor (RAR) signaling pathway (AID 1159553); conditions: C3RL4 RARE luciferase reporter, agonist, 6 h; series mostly up to 73.3 µM
Outline: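 Luminescence was measured 30 min after luciferase reagent addition at room temperature. Before that, C3RL4 reporter cells (1,000 per well, plated overnight) were treated with compound for 6 hr at 37 C and 5% CO2.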

Measured: Potency

O=NN1CCN(N=O)CC1
not listed: [14] | [15]
inactive: all other assays above

O=C(CCCN1CCC(n2c(=O)[nH]c3ccccc32)CC1)c1ccc(F)cc1
not listed: [14] | [15]
inactive: all other assays above

CCCSC(=O)N(CCC)CCC
not listed: [2] | [14] | [15]
inactive: all other assays above

N#Cc1c(Cl)cccc1Cl
not listed: [14] | [15]
inactive: all other assays above

CCCCC(=O)Cl
not listed: [12] | [14] | [15]
inactive: all other assays above

O=C(NCO)NCO
not listed: [1] | [12] | [14] | [15]
inactive: all other assays above

CC(C)NCC(O)c1ccc(N)c(C#N)c1 (centres undefined)
not listed: [14] | [15]
inactive: all other assays above

Cc1ncc2n1-c1ccc(Cl)cc1C(c1ccccc1F)=NC2
not listed: [14] | [15]
inactive: all other assays above

COc1cc(OC)nc(Sc2cccc(Cl)c2C(=O)O)n1
not listed: [2] | [14] | [15]
inactive: all other assays above

CCOP(=O)(N=C1SCCS1)OCC
not listed: [14] | [15]
inactive: all other assays above

NC1=NC(=O)C(c2ccccc2)O1 (centres undefined)
not listed: [1] | [14] | [15]
inactive: all other assays above

COC(=O)C(c1ccccc1)C1CCCCN1 (centres undefined)
not listed: [1] | [2] | [11] | [14] | [15]
inactive: all other assays above

CCC1(c2ccccc2)C(=O)N=C(O)NC1=O (centres undefined)
active: [11] 12 µM
not listed: [2] | [14] | [15]
inactive: all other assays above

O=C(CCN1CC1)OCC(CO)(COC(=O)CCN1CC1)COC(=O)CCN1CC1
not listed: [2] | [14] | [15]
inactive: all other assays above

O=[N+]([O-])c1cc(Cl)c(Cl)c(Cl)c1
not listed: [14] | [15]
inactive: all other assays above

CCSC(=O)N(CC)C1CCCCC1
not listed: [14] | [15]
inactive: all other assays above

CCC(C)n1c(=O)[nH]c(C)c(Br)c1=O (centres undefined)
not listed: [14] | [15]
inactive: all other assays above

CS(=O)(=O)c1cc(C(F)(F)F)ccc1C(=O)c1cnoc1C1CC1
not listed: [11]
inactive: all other assays above

CN1C(=S)CN=C(c2ccccc2)c2cc(Cl)ccc21
not listed: [11] | [15]
inactive: all other assays above

C=C(C)[C@@H]1CC=C(C=O)CC1
not listed: [1] | [11] | [15]
inactive: all other assays above
